Measured values: ChEMBL document CHEMBL3988442, “University of Dundee, Small-Polar-MMV Screening Library” (2021)
About 1,200 (3.2%) of roughly 38,000 compounds showed an effect of 50% or more. The median lay at about -58%. Shown is part of a subset that was picked to be rich in strong results.

test system: Plasmodium falciparum; experiment: Calibr Malaria Delayed Death Assay SOP; format: functional, organism-based; parameters: scale not given: in the data most compounds retested in dose-response had high values; conditions: concentration 4.99e-06 (unit not given; other assays of the set use mol/L)

| Structure (SMILES) | Percent Effect |
| --- | --- |
| CCCS(=O)(=O)N1CCN(C(C)(C)CO)CC1 | -101.2% |
| Cc1ccnc(NC(=O)CCNC(=O)c2ccccc2Cl)c1 | -154.4% |
| Cc1cc(N2CCCN(c3ccnc(C)c3)CC2)ccn1 | -92.15% |
| O=C(NC1CC2(CCN(CCO)CC2)c2ccccc21)c1ccncc1.O=C(O)C(F)(F)F.O=C(O)C(F)(F)F (stereo unspecified) | -81.16% |
| Cn1cccc1C(=O)N1C[C@@H](OCc2ccncc2)[C@@H]2OCCC[C@@H]21.O=C(O)C(F)(F)F | -99.03% |
| CC(NCC1CCN(CCO)CC1)c1cccc(Cl)c1 (stereo unspecified) | 84.07% |
| CC(NC1CCN(CCS(C)(=O)=O)CC1)c1ccc(Cl)cc1 (stereo unspecified) | 56.47% |
| CC(=O)Nc1ccc2nc(CN(C)Cc3noc(C)n3)ccc2c1 | -81.21% |
| CNC(=O)N1CCC2(CC1)c1ncc(-c3cccc(F)c3)n1CCN2C.O=C(O)C(F)(F)F | -80.59% |
| Cc1ccnc(CC(C)N(C)c2cc(C3CCNCC3)nc(C)n2)c1 (stereo unspecified) | -104.4% |
| N[C@H]1CN(C(=O)c2cnc3cc(Cl)ccc3c2O)C[C@@H]1C1CC1 | -23.25% |
| CCOCC1CN(S(=O)(=O)C2CC2)Cc2ncn(CC3CC3)c21 (stereo unspecified) | -12.84% |
| COCC(=O)N1CCC2(CCN(Cc3ccc(C)cc3)CC2)CC1.O=C(O)C(F)(F)F | -23.78% |
| CO[C@@H]1CC[C@H]2[C@H]1OCCN2Cc1ccccn1.O=C(O)C(F)(F)F.O=C(O)C(F)(F)F | -69.16% |
| CC(C)c1n[nH]c(C(=O)Nc2cc[nH]n2)c1Br | -216.8% |
| Cc1ccc(-n2cnnn2)cc1NCC(=O)Nc1ccccc1Cl | 78.71% |
| Cn1cccc1C(=O)N1CCN(Cc2cccnc2)c2ncccc2C1.O=C(O)C(F)(F)F.O=C(O)C(F)(F)F | -59.69% |
| Cc1cc(F)ccc1-n1cc(O)c(C(N)=O)n1 | -184.1% |
| COCCNC(=O)c1ccc2c(=O)n3c(nc2c1)CCCCCC3 | -86.41% |
| Cn1ccnc1CN1CCCN(C(=O)c2ccc(Cl)o2)CC1 | -26.42% |
| Cc1ccccc1-n1cc(-c2ccnc(NC(CO)C(C)C)n2)cn1 (stereo unspecified) | 25.15% |
| COc1ccc(OC)c(NC(=O)c2cc3c([nH]c2=O)CCCC3=O)c1 | -53.3% |
| Cc1cc(NC(=O)C(C#N)Cc2cnn(C)c2C)no1 (stereo unspecified) | -0.6706% |
| CC(C)(C)n1cc(C2=CCN(CCNC(N)=O)CC2)cn1 | -173.3% |
| Cc1c(C(C)NCC2CCCC2)cnn1-c1ccc(F)cc1F (stereo unspecified) | 70.86% |
| CCc1ccc(CN(CCN(C)C)Cc2ccc(C)s2)nc1 | 91.79% |
